A selection: hits, their analogues and other compounds. The true share with any hit is near 14%.
Pf growth 48h = inhibits P. falciparum growth in the first generation, 48 h | P. falciparum luciferase growth in erythrocytes, 48 h | Potency, µM (top dose mostly 28.7 µM), without a hit: at the top dose activity change, negative = inhibition, most hits filed as inhibitors | 5.9% of 310,000 active | AID 504832; note: potency is the fitted concentration of half-maximal effect
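First compound was added to culture medium, then infected red cells at 0.1% parasitemia and 2% hematocrit (final). After incubation at 37 C under 5% CO2, luciferase detection reagent was dispensed and light output recorded.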
HCMV antiviral = blocks human cytomegalovirus replication. HFF cells, HCMV-luciferase reporter, 72 h; active compounds read low. activity change, negative = inhibition, % at 57.5 µM. 4.5% of 410,000 active. AID 1259415; in the data active = activity change below about -60%; inconclusive = no clear call, values can overlap the other calls; inactive = above about -39%
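HFF cells seeded 16 h at 37C, treated with compounds, infected with luciferase-reporter HCMV at MOI 1 PFU/cell; luciferase read at 72 h post infection, normalized to buffer-only and Salinomycin controls.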
MARV entry inh = Marburg virus entry inhibition; Marburg virus pseudotyped entry inhibition, cell reporter; Potency, µM (highest dose often 37.8 µM), without a hit: at the top dose activity change, negative = inhibition, actives largely listed as inhibitors; 1.8% of 300,000 active; calls by dose curve; tested in HEK293 cells; note: potency is the fitted concentration of half-maximal effect
HCV inhibitor = blocks hepatitis C virus | 3.4% of 340,000 active | Huh7.5.1 HCVcc-Cre infection, luciferase reporter, 44 h | Potency, µM (series often up to 41.8 µM), without a hit: top-dose activity change, negative = inhibition, usual class: inhibitors; note: potency is the fitted concentration of half-maximal effect
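A cell-based infection assay in which seeded cells (1,000 per well) receive test compound after 4 h, are inoculated with HCVcc-Cre at approximately 0.5 moi, and are incubated 44 h before luminescence detection.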
Pf growth 96h = inhibits malaria parasite growth, 96 h. Potency, µM (highest dose often 28.7 µM), inactives show top-dose activity change, negative = inhibition, most hits filed as inhibitors. P. falciparum luciferase reporter growth, 96 h. 6.9% of 320,000 active. AID 504834; note: potency is the fitted concentration of half-maximal effect
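Delayed-death screen, second-generation endpoint: infected erythrocytes, 2% hematocrit, 0.05% parasitemia final; 96 hours at 37 C, 5% CO2; luciferase detection reagent; luminescence decrease equals reduced growth.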
LASV entry inh = blocks Lassa virus binding to or entry into cells; Lassa virus pseudotype entry inhibition, cell reporter; Potency, µM (doses to about 37.9 µM), inactives show at the highest dose activity change, negative = inhibition, usual class: inhibitors; 1.2% of 300,000 active; AID 540256; calls by dose curve; tested in HEK293 cells; note: potency is the fitted concentration of half-maximal effect; nearly all actives have a fitted effect of over 50% in size
* hit, by the source's call; u = inconclusive; x = not tested or not shown; ! = not active in a repeat; [ ] = another dose, or the depositor's remark. Unless noted, calls come from the whole dose curve; as a rule, active = well fitted inhibition curve with a large enough effect; inconclusive = small, poorly fitted or top-dose-only effect, or another doubt; inactive = no such curve, though single readings can be large or run the other way. % is set by controls: 0 for no effect and ±100 for the full control effect.

SMILES	Pf growth 48h	HCMV antiviral	MARV entry inh	HCV inhibitor	Pf growth 96h	LASV entry inh
CCCN(C(=O)COC(=O)CCOc1ccc(C)cc1)c1c(N)n(Cc2ccccc2)c(=O)[nH]c1=O	0%	u	u	0%	8%	-7%
O=C(CNC1CCCCC1)Nc1cccc(C(F)(F)F)c1	-23%	21	13%	-4%	9.3µM*	-3%
CCC(=O)N1Cc2cc(C(=O)NCC(F)(F)F)nc(-c3cccc(-c4cncnc4)c3)c2[C@H]1CCO	x	14	x	x	x	x
COCCN(C(=S)Nc1cccc(OC)c1)C1CCN(C(C)C)CC1	1%	21	3%	1%	13µM*	4%
CC1(C(=O)O)CCCN1C(=O)c1cc2ccccc2s1 (stereo not drawn)	x	-10	x	x	x	x
COc1ccc(C(=O)/C=C/C(=O)N(Cc2ccc(F)cc2)C(C(=O)NC2CCCCC2)c2ccncc2)c(O)c1 (stereo not drawn)	5.2µM*	x	u	u	-24%	u
CC1=C(C(=O)OCc2ccccc2)C(c2ccc(Br)cc2)NC(=O)N1CCCC(=O)O (stereo not drawn)	10%	-15	x	13%	45%	x
Cc1cc(C(=O)NCCc2ccc(Cl)cc2)c2c(C)nn(-c3cccc(F)c3)c2n1	x	9	x	x	x	26%[46.1 µM]
c1ccc(C[C@H]2CNCCN2CCc2cccc3ccccc23)cc1	u	-23	x	u	u	x
CC(=O)C[C@H](O)CC(=O)[C@H]1OC(=O)CC/C=C\Cc2ccccc21	12%	-61*	x	-6%	40%	x
Cc1ccccc1NS(=O)(=O)c1ccc(N2CCCC2=O)cc1	-18%	-35	u	u	u	u
O=c1ccc(-c2ccccc2)nn1Cc1c(F)cccc1Cl	x	-20	-6%[46.1 µM]	x	x	u
COCC(C)n1c(C)cc(C(=O)COc2ccc(S(=O)(=O)N3CCOCC3)cc2Cl)c1C (stereo not drawn)	13µM*	40	u	14µM*	x	u
O=C1c2ccccc2NC(c2ccc(F)cc2)N1Cc1ccco1 (stereo not drawn)	0%	14	u	-12%	83%	0%
CC(=O)Nc1cccc(NC(=O)CSc2ccc(-c3sc(-c4ccccc4)nc3C)nn2)c1	x	-31	x	x	x	u
Cc1cccc(NC(=O)CSc2nc3sc(C)cc3c(=O)n2C)c1	x	-35	u	-11%	x	-27%
O=C(Nc1cccc(-c2ccc(N3CCCCC3)nn2)c1)c1ccco1	-60%	57	u	2%[8.37 µM]	-9%	u
Cc1cccc(-c2nc(CSCC(=O)N3CCN(c4ccccn4)CC3)c(C)o2)c1	32%	-66*	u	11µM*	371%	u
CC1CN(C(=O)c2cccc(COc3ccc(Br)cc3)c2)CC(C)O1 (stereo not drawn)	150%	-78*	u	u	197%	u
Cc1c(C(=O)Nc2ccc(Cl)cc2)c2ccccn2c1CCc1ccncc1	u	42	u	-27%	9.3µM*	-21%
NC(=O)C1CCN(c2nc(-c3ccc(C(F)(F)F)cc3)cs2)CC1	u	x	x	x	26%	x
CC(=O)OC[C@H]1O[C@H](CC=NOCC[C@@H]2C=C[C@@H](OC(C)=O)[C@@H](COC(C)=O)O2)C=C[C@@H]1OC(C)=O	x	x	10%[14.2 µM]	x	x	x
COC[C@H]1OC(=O)c2coc3c2[C@@]1(C)C1=C(C3=O)C2CCC(=O)[C@@]2(C)C[C@H]1OC(C)=O (stereo partly drawn)	x	x	0.045µM*!	x	x	u
CCn1cc(C(=O)NCCC(C)C)c(=O)c2cc(S(=O)(=O)N3CCCCC3)ccc21	u	x	x	14%	u	x
CC1=NN(c2ccccc2)C(=O)/C1=C\C=C\c1ccccc1	u	-98*	u	u	12µM*	u
SMILES	Pf growth 48h	HCMV antiviral	MARV entry inh	HCV inhibitor	Pf growth 96h	LASV entry inh
CCOc1ccc(C(=O)NCC(c2ccc(Cl)cc2)N2CCCCC2)cc1 (stereo not drawn)	x	-2	u	x	x	-8%[46.1 µM]
COC(=O)c1ccc(-n2nnnc2SCC(=O)Nc2ccccc2OC)cc1	10%	-7	-4%	-9%	x	-4%
COc1ccc(-c2cc(C#N)nc(Cl)n2)cc1	-10%	-37	u	u	0%	-16%
Cc1cccnc1C(NC(=O)C1CCN(Cc2ccccc2)CC1)c1ccc(F)cc1 (stereo not drawn)	x	-62*	x	x	x	x
CCn1cc(CN2CCCC(C(=O)Nc3cccc(-n4cccn4)c3)C2)cn1 (stereo not drawn)	x	25	x	x	x	x
CN1CCN(C(c2ccccn2)c2cc(Cl)c3cccnc3c2O)CC1 (stereo not drawn)	4.7µM*	-14	x	u	u	x
COCCCn1c(SCC(=O)NC2CCCCC2)nnc1-c1ccncc1	8%	6	u	22%	8.3µM*	8%
CN1CCN(c2nc3c(c(=O)n(C)c(=O)n3C)n2Cc2ccccc2)CC1	-16%	-30	x	10%	-20%	x
CC(C)C[C@@]12C(=O)N(c3cccc(Cl)c3)C(=O)N1[C@H](c1ccc(Br)cc1)[C@@H]1C(=O)N(C(C)(C)C)C(=O)[C@@H]12	3.7µM*	-32	x	15%	4.1µM*	x
CC(C)C[C@H]1CN([C@@H](CC(C)C)CN2CCCC2CN2C(=S)NC[C@@H]2Cc2ccc(O)cc2)C(=S)N1CCc1ccccc1 (stereo partly drawn)	x	-80*	x	u	x	x
Cc1cc(S(=O)(=O)Nc2nc(CN3CCOCC3)nc3sc4c(c23)CCCC4)ccc1F	x	36	7%[46.1 µM]	7%	u	-4%
COc1ccc(OCCOC(=O)c2cccc(-n3cnnn3)c2)cc1	53%	68	u	-17%	15µM*	-1%
Cc1cc(OCC(=O)NNC(=O)c2cccs2)ccc1Br	28%	-73*	6%[46.1 µM]	4%	u	14%[46.1 µM]
O=C(CN1C(=O)COc2ccccc21)NCCN1CCC(Cc2ccccc2)CC1	x	-28	-24%	22µM*	u	-13%
O=C1c2ccccc2C(=O)C1(O)O	1%	x	x	u	74%	x
Nc1nnc(CC(=O)N/N=C/c2ccccc2OCc2ccc(F)cc2)s1	8%	18	12%[14.2 µM]	-20%	33%	19%
c1csc(C2=Nn3c(nnc3-c3ccncc3)SC2)c1	53%	-81*	-26%	-16%	-11%	-4%
NC(=NCCc1c[nH]c2ccccc12)NC(=O)c1ccc(Cl)cc1	-3%	15	u	-4%	17%	u
COc1cc2ncnc(N[C@H](C)c3ccccc3)c2cc1OC	u	x	x	u	13µM*	x
Cc1ccccc1-c1cc(-c2ccccc2O)n[nH]1	65%	155	0%	7.1µM*	x	-26%

Screening results: PubChem BioAssay, National Center for Advancing Translational Sciences (NCATS)
